Experimental data: PubChem BioAssay (Tox21)
“And” between values parts separate entries of the source, which are not always exact repeats. Equal values may be shown once. Records with an inconclusive call do not appear. The source made the active and inactive calls. Unless noted, the call rests on the fitted dose curve; in most records, active means well fitted curve in the direction sought with a large enough effect in the repeat runs; inconclusive means weak or mixed curves; inactive means no such curve, though single readings can be large; an effect the other way counts as inactive or inconclusive.

What was measured:
[1] = qHTS assay for small molecule agonists of the p53 signaling pathway (AID 651631; calls by dose curve; further: nearly all actives have a fitted effect of over 15% in size; further: potency means the concentration at half of the fitted maximal effect)
How it was run: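 Testing took place in human colorectal HCT-116 cells with stable p53RE-driven beta-lactamase. After 16 h of compound exposure at 37 °C, a FRET substrate was added and fluorescence recorded 2 h later.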

[2] = qHTS assay for small molecules that induce genotoxicity in human embryonic kidney cells expressing luciferase-tagged ATAD5 (AID 651632); further: nearly all actives have a fitted effect of over 15% in size
How it was run: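 Luminescent reporter readout, HEK293T ATAD5-luc line: 16 hr drug exposure (37C, 5% CO2) followed by Amplite, 30 min RT.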

[3] = qHTS assay for small molecule agonists of the p53 signaling pathway - cell viability (AID 651633; calls by dose curve; further: nearly all actives have a fitted effect of over 30% in size; further: potency means the concentration at half of the fitted maximal effect)
How it was run: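 p53RE-bla cells, seeded at 4,000 per well and rested 5 h at 37 C/5% CO2, received compounds in DMSO for 16 h at 37 C. CellTiter-Glo was then added, and luminescence was read after 30 min at room temperature to gauge cytotoxicity.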

[4] = qHTS assay for small molecules that induce genotoxicity in human embryonic kidney cells expressing luciferase-tagged ATAD5 - cell viability (AID 651634; calls by dose curve; further: nearly all actives have a fitted effect of over 25% in size)
How it was run: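 Viability read: CellTiter-Fluor fluorescence, 30 min at 37C. Cells: HEK293T, luciferase-tagged ATAD5. Exposure: 15.5 hr, 37C, 5% CO2, compound or DMSO vehicle.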

[5] = qHTS assay for small molecule disruptors of the mitochondrial membrane potential - cell viability (AID 720634; calls by dose curve; further: nearly all actives have a fitted effect of over 20% in size; further: potency means the concentration at half of the fitted maximal effect;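 on activity change, negative = cytotoxicity: human HepG2 liver cancer cells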)
How it was run: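 HepG2, 1 hr compound, 37 C. ATP luminescence via CellTiter-Glo, 30 min RT, same well as m-MPI.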

[6] = qHTS assay to test for compound auto fluorescence at 590 nm (red) in HepG2 cells (AID 720674)
How it was run: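 Compound auto-fluorescence is scored relative to Rose Bengal sodium, measured at 540/590 nm in live HepG2 cultures after 1 hr compound contact (37 C, 5% CO2).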

[7] = qHTS assay to test for compound auto fluorescence at 535 nm (green) in HepG2 cells (AID 720675)
[8] = qHTS assay to test for compound auto fluorescence at 460 nm (blue) in HEK293 cells (AID 720678)
How it was run: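 Cells were seeded and left to adhere for 4-5 hr at 37C. Compounds were then pin-transferred. After an overnight incubation at 37C under 5% CO2, intrinsic fluorescence at 405/460 nm was measured and referenced to triamterene.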

[9] = qHTS assay to test for compound auto fluorescence at 590 nm (red) in HEK293 cells (AID 720679)
How it was run: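 Each well held 2,000 HEK293 cells in medium containing 10% dialyzed FBS. Following 4-5 hr attachment at 37C, 23 nL test compound or DMSO was added; plates sat overnight, and red fluorescence (540/590nm) was recorded.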

[10] = qHTS assay to test for compound auto fluorescence at 535 nm (green) in HEK293 cells (AID 720680)
[11] = qHTS assay to test for compound auto fluorescence at 460 nm (blue) in HEK293 cell free culture (AID 720681)
How it was run: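 Test compounds were pinned into cell-free culture medium (DMEM with 10% FBS) and fluorescence was read directly at Ex/Em 405/460 nm. Signals were expressed as fluorescence equivalents of triamterene, with DMSO vehicle as control.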

[12] = qHTS assay to test for compound auto fluorescence at 535 nm (green) in HEK293 cell free culture (AID 720682)
How it was run: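 DMEM + 10% FBS, cell-free; cpd or DMSO pinned in; Ex485/Em535 read; output as fluorescein-equivalent signal.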

[13] = qHTS assay to test for compound auto fluorescence at 590 nm (red) in HepG2 cell free culture (AID 720684)
How it was run: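 Measured in medium alone (MEM containing 10% FBS) following pintool addition of compound; emission at 590 nm with 540 nm excitation, referenced to Rose Bengal sodium.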

[14] = qHTS assay to test for compound auto fluorescence at 460 nm (blue) in HepG2 cell free culture (AID 720685)
How it was run: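 Compound (23 nL) or DMSO pinned into cell-free MEM with 10% FBS; blue fluorescence read at 405/460 nm excitation/emission, expressed as auto-fluorescence equivalency to triamterene.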

[15] = qHTS assay to test for compound auto fluorescence at 535 nm (green) in HepG2 cell free culture (AID 720686)
[16] = qHTS assay to test for compound auto fluorescence at 460 nm (blue) in HepG2 cells (AID 720687)
How it was run: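 Cells (2,000/well in MEM with 10% FBS) attached overnight at 37 C, then were exposed to compound or DMSO for 1 hr at 37 C, 5% CO2. Fluorescence read at Ex/Em 405/460 nm, expressed as triamterene-equivalent signal.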

[17] = target: Glucocorticoid receptor (Homo sapiens) (UniProt P04150); experiment: qHTS assay to identify small molecule agonists of the glucocorticoid receptor (GR) signaling pathway (AID 720691; active means well fitted activation curve with a large enough effect in the signal ratio in the repeat runs, not every such curve was filed as active; the % refers to the signal ratio); details: GR-bla HeLa, beta-lactamase reporter ratio, 18 h; activation: at 62.4 µM (top of the series)
Glucocorticoid receptor (Homo sapiens), sequence (P04150 whole entry, looked up): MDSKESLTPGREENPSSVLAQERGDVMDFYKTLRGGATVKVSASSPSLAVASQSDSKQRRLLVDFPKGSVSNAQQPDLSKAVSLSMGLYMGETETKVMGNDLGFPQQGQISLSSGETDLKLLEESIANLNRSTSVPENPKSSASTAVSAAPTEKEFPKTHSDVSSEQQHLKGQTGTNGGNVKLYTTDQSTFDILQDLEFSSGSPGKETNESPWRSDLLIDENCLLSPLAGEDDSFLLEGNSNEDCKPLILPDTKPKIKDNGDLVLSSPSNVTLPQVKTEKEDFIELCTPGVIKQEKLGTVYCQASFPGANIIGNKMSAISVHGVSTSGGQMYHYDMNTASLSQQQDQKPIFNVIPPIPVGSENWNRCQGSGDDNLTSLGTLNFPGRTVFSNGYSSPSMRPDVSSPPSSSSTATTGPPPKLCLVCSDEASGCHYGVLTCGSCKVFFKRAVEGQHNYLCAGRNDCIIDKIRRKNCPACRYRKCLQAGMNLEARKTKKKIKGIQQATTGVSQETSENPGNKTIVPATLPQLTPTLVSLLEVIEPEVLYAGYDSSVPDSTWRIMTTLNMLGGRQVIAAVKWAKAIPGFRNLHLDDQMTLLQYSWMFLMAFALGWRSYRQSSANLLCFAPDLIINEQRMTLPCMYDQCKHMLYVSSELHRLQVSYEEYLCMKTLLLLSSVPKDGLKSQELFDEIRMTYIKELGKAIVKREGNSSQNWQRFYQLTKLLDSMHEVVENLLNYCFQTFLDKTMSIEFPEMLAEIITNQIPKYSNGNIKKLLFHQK
How it was run: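 qHTS in GR-bla HeLa cells: 4 h settling at 37 C/5% CO2, 18 h compound incubation at 37 C, 2 h LiveBLAzer B/G FRET substrate at room temperature, fluorescence intensity measured.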

[18] = qHTS assay for small molecule disruptors of the mitochondrial membrane potential (AID 720635); further: potency means the concentration at half of the fitted maximal effect
How it was run: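 HepG2 cells (2,000/well) attached overnight at 37C, then took compound for 1 hr at 37C, 5% CO2. Mito-MPS dye was added for 30 min; fluorescence was read at 490/535 nm (monomers) and 540/590 nm (aggregates).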

[19] = qHTS assay to test for compound auto fluorescence at 590 nm (red) in HEK293 cell free culture (AID 720683)
How it was run: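 Tox21 10K library compounds were pinned into cell-free DMEM with 10% FBS and fluorescence was read at excitation 540 nm. Activity is expressed as Rose Bengal sodium equivalency.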

[20] = target: Glucocorticoid receptor (Homo sapiens) (UniProt P04150); experiment: qHTS assay to identify small molecule antagonists of the glucocorticoid receptor (GR) signaling pathway (AID 720692; active means well fitted inhibition curve with a large enough effect in the signal ratio in the repeat runs, not every such curve was filed as active; the % refers to the signal ratio)
How it was run: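 Inhibition of glucocorticoid signalling is measured in HeLa cells with a GRE-controlled beta-lactamase reporter; cells are co-treated with compound and 5 nM dexamethasone (final) for 18 h before FRET substrate readout.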
On the % scale 0 is the no-effect control and ±100 the full control effect.

OCC(Br)CBr (stereo not drawn)
inactive: Potency [1] | Potency [2] | Potency [3] | Potency [4] | Potency [5] | outcome [6] | Potency [7] | Potency [8] | outcome [9] | outcome [10] | Potency [11] | outcome [12] | outcome [13] | Potency [14] | Potency [15] | Potency [16] | Potency [17]

CCOP(=S)(OCC)Oc1cc(C)nc(N(CC)CC)n1
active: Potency [18] 48.6 µM
inactive: Potency [1] | Potency [2] | Potency [3] | Potency [4] | outcome [6] | Potency [7] | Potency [8] | outcome [9] | outcome [10] | Potency [11] | outcome [12] | outcome [19] | outcome [13] | Potency [14] | Potency [15] | Potency [16] | Potency [17]

C#CCO
inactive: Potency [1] | Potency [2] | Potency [3] | Potency [4] | outcome [6] | Potency [7] | Potency [8] | outcome [10] | Potency [11] | outcome [12] | outcome [19] | outcome [13] | Potency [14] | Potency [15] | Potency [16] | Potency [17] | Potency [20]

Nc1cc(Cl)ccc1Cl
inactive: Potency [1] | Potency [2] | Potency [3] | Potency [4] | Potency [5] | outcome [6] | Potency [7] | Potency [8] | outcome [10] | outcome [12] | outcome [19] | outcome [13] | Potency [14] | Potency [15] | Potency [16] | Potency [17]

Clc1c(Cl)c(Cl)c(Cl)c(Cl)c1Cl
inactive: activation [1] -4.73% [at 8.3 µM] | activation [2] 3.25% [at 8.08 µM] | activity change, negative = cytotoxicity [3] -24.8% [at 8.08 µM] | activity, negative = cytotoxicity [4] 8.7% [at 8.08 µM] | activity change, negative = cytotoxicity [5] 3.14% [at 8.08 µM] | fluorescence, relative to Rose Bengal [6] -0.0012% [at 3.72 µM] | fluorescence, % of triamterene [8] -0.0308% [at 3.72 µM] | fluorescence, % of fluorescein [10] 0.081% [at 3.72 µM] | fluorescence, % of fluorescent control [11] -0.026% [at 3.72 µM] | activity change [12] 0.0009% [at 3.72 µM] | fluorescence, % of fluorescent control [19] 0.029% [at 3.72 µM] | fluorescence, % of Rose Bengal [13] -0.0219% [at 3.72 µM] | fluorescence, % of fluorescent control [14] 0.0528% [at 3.72 µM] | fluorescence, % of fluorescein control [15] -0.0548% [at 3.72 µM] | fluorescence, % of fluorescent control [16] -0.0163% [at 3.72 µM] | activation [17] -0.383% [at 6.9 µM] | activity change, negative = inhibition [20] -10.3% [at 7.04 µM]

Cc1cc(C2CC2)nc(Nc2ccccc2)n1
inactive: Potency [1] | Potency [2] | Potency [3] | Potency [4] | outcome [6] | Potency [7] | Potency [8] | outcome [9] | outcome [10] | Potency [11] | outcome [12] | outcome [19] | outcome [13] | Potency [14] | Potency [15] | Potency [16]

CCCCON=O
inactive: Potency [1] | Potency [2] | Potency [3] | Potency [4] | Potency [5] | outcome [6] | Potency [8] | outcome [9] | outcome [10] | Potency [11] | outcome [12] | outcome [19] | outcome [13] | Potency [14] | Potency [15] | Potency [16] | Potency [17] | Potency [20]

[O]=[Cr][O][Cr]=[O]
inactive: Potency [1] | Potency [2] | Potency [3] | Potency [4] | outcome [6] | Potency [8] | outcome [9] | outcome [10] | Potency [11] | outcome [12] | outcome [19] | outcome [13] | Potency [14] | Potency [15] | Potency [16] | Potency [17] | Potency [20]

CCN(CC)CCN1C(=O)CN=C(c2ccccc2F)c2cc(Cl)ccc21
inactive: Potency [1] | Potency [2] | Potency [3] | Potency [5] | outcome [6] | Potency [7] | Potency [8] | outcome [9] | outcome [10] | outcome [12] | outcome [19] | outcome [13] | Potency [14] | Potency [15] | Potency [16] | Potency [17] | Potency [20]

CN/C(=N\[N+](=O)[O-])NCc1cnc(Cl)s1
inactive: Potency [1] | Potency [2] | Potency [3] | Potency [4] | Potency [5] | outcome [6] | Potency [7] | Potency [8] | outcome [9] | outcome [10] | outcome [12] | outcome [19] | outcome [13] | Potency [14] | Potency [15] | Potency [16]

O=C1C2(Cl)C3(Cl)C4(Cl)C(Cl)(Cl)C5(Cl)C3(Cl)C1(Cl)C5(Cl)C24Cl (stereo not drawn)
active: Potency [1] 60.1 µM | Potency [3] 37.9 µM | Potency [5] 1.9 µM | Potency [18] 536 nM and 585 nM
inactive: Potency [2] | outcome [6] | Potency [7] | Potency [8] | outcome [9] | outcome [10] | Potency [11] | outcome [12] | outcome [19] | outcome [13] | Potency [14] | Potency [15] | Potency [16]

N#Cc1c[nH]cc1-c1cccc2c1OC(F)(F)O2
inactive: Potency [2] | Potency [4] | outcome [6] | Potency [7] | Potency [8] | outcome [9] | outcome [10] | Potency [11] | outcome [12] | outcome [19] | outcome [13] | Potency [14] | Potency [15] | Potency [16]
active: Potency [1] 8.63 µM | Potency [5] 5.45 µM | Potency [18] 2.17 µM

Cc1nn(-c2cc(NS(C)(=O)=O)c(Cl)cc2Cl)c(=O)n1C(F)F
inactive: Potency [1] | Potency [2] | Potency [3] | Potency [4] | Potency [5] | outcome [6] | Potency [8] | outcome [9] | outcome [10] | Potency [11] | outcome [12] | outcome [19] | outcome [13] | Potency [14] | Potency [15] | Potency [16]

CN
inactive: Potency [1] | Potency [3] | Potency [4] | Potency [5] | Potency [18] | outcome [6] | Potency [7] | Potency [8] | outcome [9] | outcome [10] | Potency [11] | outcome [12] | outcome [19] | outcome [13] | Potency [14] | Potency [15] | Potency [16] | Potency [17] | Potency [20]
